Composite z-score, composite Z-score and z-score data for 5 molecules are collected here from PubChem BioAssay.

Test [1] addresses Albumin (Bos taurus) (UniProt P02769). Description: compounds binding labelled BSA control protein – biochemical, small-molecule microarray, Alexa647 label, 635/667 nm fluorescence, artefact control for SMM control protein annotation, profiling panel (AID 1118).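 Also: score merges 667 nm emission intensity and signal-to-noise per printed compound spot.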 As to conditions: BSA-A647 binding, fluorescence 635 nm, higher = more signal.
Test [2] is described as follows: probe aXIP binding to arrayed compounds – biochemical, NeuroSMM set, 635/667 nm fluorescence, primary screen (AID 1119).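 Also: probe is the protein aXip251-270 applied at 1 µg/mL to compound-printed slides; binding of probe to printed compounds measured as 667 nm fluorescence plus signal to noise.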 The conditions noted are these: small-molecule microarray, higher = more signal, called active from +8 up or from −8 down.
The nature of test [3]: probe aNOTCH3 binding on compound microarray – biochemical, small-molecule microarray, 635/667 nm fluorescence, primary screen (AID 1120).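 Also: probe is a biotin-tagged antibody raised against NOTCH3 rather than NOTCH3 protein; score merges spot fluorescence near 667 nm with spot signal to noise.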 As to conditions: higher = more signal.
Test [4] is described as follows: probe aNOTCH2 binding on compound microarray – biochemical, small-molecule microarray, 635/667 nm fluorescence, primary screen (AID 1121).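 Also: score merges feature fluorescence read at 667 nm with its signal to noise.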 As to conditions: higher = more signal.
The target in test [5] is Carbonic anhydrase 2 (Homo sapiens) (UniProt P00918). The test is described as follows: compounds binding carbonic anhydrase 2 – biochemical, small-molecule microarray, Alexa647-labelled CAII, profiling panel (AID 1122). The conditions noted are these: CAII-A647 binding fluorescence, higher = more signal.
Test [6] in a line: COS7 lysate on small-molecule microarray, probe aHis, 635 nm (AID 1123).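 Also: z-score combines 667nm fluorescence intensity with signal-to-noise per printed compound spot.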 The conditions noted are these: COS7 cell lysate, fluorescence, higher = more signal.
A short description of test [7]: probe aLAP1 signal on lysate-treated microarray – cell lysate, small-molecule microarray, COS7 lysate, primary screen (AID 1124).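 Also: lysate comes from COS7 cells expressing LAP1 and is applied at 0.3 µg/mL; score merges spot fluorescence near 667 nm with signal-to-noise over triplicate slides.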 The conditions noted are these: probe aLAP1, fluorescence, higher = more signal.
Test [8] relates to Sam68 (KHDRBS1). The test is described as follows: compounds binding KHDRBS1 protein – biochemical, small-molecule microarray, 635 nm fluorescence, primary screen (AID 1125).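 Also: score merges 667 nm channel intensity with signal to noise over triplicate slides.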 As to conditions: higher = more signal.
The subject of test [9] is Chordin-like protein 2 (CHRDL2). The test is described as follows: compounds binding chordin-like 2 – biochemical, small-molecule microarray, 635 nm fluorescence, primary screen (AID 1126).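 Also: printed compound slides probed with Chrdl2 protein at 4 µg/mL for 1 h at 4 C; score merges 667 nm emission intensity with signal to noise over three replicate slides.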 As to conditions: fluorescence 635 nm, higher = more signal.
For test [10], the target named is Concanavalin-A (Canavalia ensiformis) (UniProt P02866). Description: compounds binding concanavalin A lectin – biochemical, small-molecule microarray, Alexa647 label, 635 nm, artefact control for SMM control protein annotation, primary screen (AID 1127).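 Also: z combines 667 nm emission intensity with signal-to-noise across three replicate slides.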 The conditions noted are these: ConA-A647 binding fluorescence, higher = more signal.
Chain of Concanavalin-A (Canavalia ensiformis) (P02866 whole entry, looked up): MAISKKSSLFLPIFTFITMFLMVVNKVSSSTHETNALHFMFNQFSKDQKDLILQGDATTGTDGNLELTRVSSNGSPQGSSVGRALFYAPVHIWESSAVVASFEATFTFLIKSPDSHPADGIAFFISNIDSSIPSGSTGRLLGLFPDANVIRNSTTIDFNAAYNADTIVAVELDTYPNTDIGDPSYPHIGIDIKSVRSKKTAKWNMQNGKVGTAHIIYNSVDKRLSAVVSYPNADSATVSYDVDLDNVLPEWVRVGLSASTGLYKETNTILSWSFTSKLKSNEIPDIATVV
A short description of test [11]: compounds binding Alexa647 anti-His antibody – biochemical, small-molecule microarray, 635 nm fluorescence, artefact control for SMM control protein annotation, primary screen (AID 1128).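 Also: score merges feature fluorescence with signal-to-noise for each printed compound spot.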 As to conditions: higher = more signal.
The subject of test [12] is Human papillomavirus type 1a E7 protein (residues 1-88). Description: HPV1a E7 small-molecule binders, primary screen, biochemical, small-molecule microarray, residues 1-88, 635 nm (AID 1129). The conditions noted are these: small-molecule microarray binding, fluorescence 635 nm; higher = more signal.
Test [13] has as its target Focal adhesion kinase 1 (Homo sapiens) (UniProt Q05397). Description: PTK2 protein binding on printed compound slides – biochemical, small-molecule microarray, 635/667 nm fluorescence, BSA, DTT, primary screen (AID 1130).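 Also: composite of spot emission at 667 nm and signal to noise over triplicate slides.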 The conditions noted are these: 635 nm fluorescence, higher = more signal.
Test [14] concerns Fibrinogen (Alexa647-labelled). The test is described as follows: Alexa647-fibrinogen binding to printed small molecules – biochemical, small-molecule microarray, 635/667 nm fluorescence, artefact control for SMM control-protein annotation, profiling panel (AID 1131).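 Also: z-score merges 667 nm fluorescence with per-spot signal-to-noise over triplicate slides.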 The conditions noted are these: fibrinogen-A647 binding fluorescence, higher = more signal.
Test [15] concerns the target Follistatin (Homo sapiens) (UniProt P19883). Description: FST protein binding to printed compounds – biochemical, small-molecule microarray, 635/667 nm fluorescence, primary screen (AID 1132). The conditions noted are these: 635 nm fluorescence, higher = more signal.
In test [16] the target is Fibroblast growth factor 2 (Homo sapiens) (UniProt P09038). Description: basic fibroblast growth factor binding to printed compounds – biochemical, small-molecule microarray, 635/667 nm fluorescence, primary screen (AID 1133). The conditions noted are these: FGF2, fluorescence 635/667, higher = more signal.
Chain of Fibroblast growth factor 2 (Homo sapiens) (P09038 whole entry, looked up): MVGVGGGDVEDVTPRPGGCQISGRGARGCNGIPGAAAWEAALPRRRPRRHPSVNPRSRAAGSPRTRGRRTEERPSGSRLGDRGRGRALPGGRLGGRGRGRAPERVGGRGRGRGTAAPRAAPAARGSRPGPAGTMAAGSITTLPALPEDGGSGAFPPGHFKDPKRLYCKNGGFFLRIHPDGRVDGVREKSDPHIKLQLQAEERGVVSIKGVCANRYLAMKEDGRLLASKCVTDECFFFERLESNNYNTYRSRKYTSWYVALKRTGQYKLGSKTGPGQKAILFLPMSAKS
The nature of test [17]: JC-1 mitochondrial potential readout, lung cancer cells – cell-based, A549, JC-1 fluorescence, basal, 24 h, 100 nL, profiling panel (AID 1138).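 Also: A549 lung adenocarcinoma cells under basal conditions with no added stimulus; test concentration not given here.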 The conditions noted are these: higher = more signal.
The test system of test [18] is Lefty1. Description: Lefty1 protein binding to printed compounds – biochemical, small-molecule microarray, 635/667 nm fluorescence, primary screen (AID 1139). The conditions noted are these: fluorescence 635/667, higher = more signal.
In test [19] the test system is wheat germ agglutinin (Triticum aestivum), Alexa647-labelled. Description: Alexa647-WGA lectin binding to printed small molecules – biochemical, small-molecule microarray, 635/667 nm fluorescence, artefact control for SMM control-protein annotation, profiling panel (AID 1140).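 Also: score merges 667 nm feature emission with signal to noise over triplicate slides.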 As to conditions: WGA-A647 binding, 635 nm fluorescence, higher = more signal.
For test [20], the target named is Luciferin 4-monooxygenase (Photinus pyralis) (UniProt P08659). Description: inhibition of purified Photinus pyralis luciferase – biochemical, luminescence, purified enzyme, 2006 set, primary screen (AID 1141).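 Also: cell-free assay with purified firefly luciferase at 100 ng per well in PBS; test concentration not given here.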 The conditions noted are these: purified firefly luciferase, SteadyGlo luminescence, 30 min; higher = more signal, called active from +8 up or from −8 down.
Chain of Luciferin 4-monooxygenase (Photinus pyralis) (P08659 whole entry, looked up): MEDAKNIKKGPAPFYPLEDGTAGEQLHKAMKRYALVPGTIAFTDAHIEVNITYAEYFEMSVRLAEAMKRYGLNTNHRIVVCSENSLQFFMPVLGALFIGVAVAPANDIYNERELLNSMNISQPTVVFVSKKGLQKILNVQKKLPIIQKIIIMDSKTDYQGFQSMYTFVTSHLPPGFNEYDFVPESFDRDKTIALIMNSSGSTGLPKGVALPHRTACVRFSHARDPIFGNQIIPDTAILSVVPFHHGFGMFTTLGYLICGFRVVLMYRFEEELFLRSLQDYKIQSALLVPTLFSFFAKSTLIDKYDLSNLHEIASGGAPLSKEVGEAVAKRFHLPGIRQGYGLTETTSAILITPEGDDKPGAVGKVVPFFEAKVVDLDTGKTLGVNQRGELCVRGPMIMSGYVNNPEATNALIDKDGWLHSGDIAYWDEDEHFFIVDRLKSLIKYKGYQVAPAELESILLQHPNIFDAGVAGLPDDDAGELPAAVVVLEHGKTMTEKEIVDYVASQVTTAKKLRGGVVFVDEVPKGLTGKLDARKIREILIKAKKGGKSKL

Molecules are shown by their SMILES. The source made the active and inactive calls.

Chain of Albumin (Bos taurus) (P02769 whole entry, looked up): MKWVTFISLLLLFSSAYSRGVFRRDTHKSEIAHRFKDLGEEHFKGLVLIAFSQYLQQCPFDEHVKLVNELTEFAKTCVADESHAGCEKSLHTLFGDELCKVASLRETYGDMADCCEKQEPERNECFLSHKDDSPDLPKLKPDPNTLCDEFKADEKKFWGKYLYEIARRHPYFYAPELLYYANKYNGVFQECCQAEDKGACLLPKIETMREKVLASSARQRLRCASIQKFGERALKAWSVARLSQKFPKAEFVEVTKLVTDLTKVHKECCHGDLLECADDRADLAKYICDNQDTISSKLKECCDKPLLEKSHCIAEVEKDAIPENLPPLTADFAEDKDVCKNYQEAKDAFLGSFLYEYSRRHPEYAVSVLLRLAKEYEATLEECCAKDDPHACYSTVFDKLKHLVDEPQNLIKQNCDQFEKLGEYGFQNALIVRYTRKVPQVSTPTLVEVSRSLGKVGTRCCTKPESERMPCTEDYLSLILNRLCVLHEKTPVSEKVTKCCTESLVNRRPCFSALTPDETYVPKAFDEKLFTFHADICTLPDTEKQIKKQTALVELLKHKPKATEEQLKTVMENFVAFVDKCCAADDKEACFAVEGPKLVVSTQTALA
Chain of Follistatin (Homo sapiens) (P19883 whole entry, looked up): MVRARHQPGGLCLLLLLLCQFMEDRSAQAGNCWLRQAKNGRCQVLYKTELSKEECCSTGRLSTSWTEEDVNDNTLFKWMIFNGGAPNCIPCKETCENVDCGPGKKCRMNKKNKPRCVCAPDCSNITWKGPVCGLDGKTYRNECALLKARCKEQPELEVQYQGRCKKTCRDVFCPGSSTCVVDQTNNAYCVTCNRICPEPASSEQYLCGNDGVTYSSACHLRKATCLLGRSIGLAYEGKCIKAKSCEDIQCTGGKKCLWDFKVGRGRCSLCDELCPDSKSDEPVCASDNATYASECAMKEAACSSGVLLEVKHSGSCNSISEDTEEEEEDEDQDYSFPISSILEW
Chain of Focal adhesion kinase 1 (Homo sapiens) (Q05397 whole entry, looked up): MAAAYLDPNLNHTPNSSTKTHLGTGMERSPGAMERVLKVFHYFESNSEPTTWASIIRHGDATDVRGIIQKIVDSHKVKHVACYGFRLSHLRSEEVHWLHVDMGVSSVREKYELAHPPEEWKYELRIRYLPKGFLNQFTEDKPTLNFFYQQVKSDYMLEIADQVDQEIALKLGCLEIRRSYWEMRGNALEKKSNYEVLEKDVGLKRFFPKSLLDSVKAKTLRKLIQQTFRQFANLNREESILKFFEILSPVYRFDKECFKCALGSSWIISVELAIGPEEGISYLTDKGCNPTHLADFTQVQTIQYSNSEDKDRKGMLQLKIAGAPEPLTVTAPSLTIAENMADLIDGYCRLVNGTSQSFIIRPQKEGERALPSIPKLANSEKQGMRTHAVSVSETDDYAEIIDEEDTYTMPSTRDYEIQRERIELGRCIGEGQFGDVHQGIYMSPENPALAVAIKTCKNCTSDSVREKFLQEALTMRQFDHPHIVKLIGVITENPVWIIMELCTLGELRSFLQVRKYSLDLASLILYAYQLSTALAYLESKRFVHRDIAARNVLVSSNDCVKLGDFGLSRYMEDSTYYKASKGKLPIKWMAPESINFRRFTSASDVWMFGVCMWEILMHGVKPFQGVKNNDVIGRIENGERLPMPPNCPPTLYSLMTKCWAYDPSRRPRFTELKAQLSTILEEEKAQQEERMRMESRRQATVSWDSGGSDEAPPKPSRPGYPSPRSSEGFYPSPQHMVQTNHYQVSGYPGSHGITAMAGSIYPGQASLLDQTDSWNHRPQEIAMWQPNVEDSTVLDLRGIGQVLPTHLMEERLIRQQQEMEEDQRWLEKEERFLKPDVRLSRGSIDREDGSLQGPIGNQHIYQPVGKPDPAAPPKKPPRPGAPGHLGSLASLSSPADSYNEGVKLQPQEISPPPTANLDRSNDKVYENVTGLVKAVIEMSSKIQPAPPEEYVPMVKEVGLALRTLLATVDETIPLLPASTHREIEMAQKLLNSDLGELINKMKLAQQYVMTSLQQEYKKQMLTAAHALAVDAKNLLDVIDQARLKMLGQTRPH

As for `O=C1OCC=C[C@H]2OC34C=CCN(c5ccc(Cl)cc5)C(=O)[C@H]3N(CCO)C(=O)[C@@H]4[C@@H]12` (stereo not given in full), the composite z-score in [1] is -0.212; in test [3], -0.306; in test [4], -0.211; in test [5], 0.903; in test [6], 2.81; in test [7] it was 0.0653. The composite z-score in [8] was -0.381; in [9] it was -1.52; in test [10] it was -0.606; in test [11], 0.745; in test [12] it was -0.658; in test [13], -0.588. In addition, the composite z-score in test [14] was -1.36; in test [15], -1.12; in test [16], -1.06; in test [18], -0.78; in test [19] it was -0.729. The composite Z-score in test [2] is 0.703 (inactive). The z-score is 0.805 in [17] and -0.386 (inactive) in test [20].
Turning to `O=C1OCC=C[C@H]2OC34C=CCN(Cn5nnc6ccccc65)C(=O)[C@H]3N(CCCO)C(=O)[C@@H]4[C@@H]12` (stereo not given in full), the composite z-score in [1] was -0.877; in test [3], -0.279; in test [4] it was -0.185; in test [5], 0.847; in [6] it was -0.145; in [7] it was -0.124. Further, the composite z-score is -0.196 in test [8]; -0.682 in test [9]; -0.0288 in test [10]; 0.21 in test [11]; -0.603 in test [12]; -0.506 in [13]. Further, the composite z-score in [14] is -1.3; in [15], -0.537; in test [16] it was -0.241; in test [18], -0.618; in test [19] it was -0.43. In addition, the composite Z-score in test [2] was -0.309 (inactive). For the same molecule, the z-score is -0.842 in test [17] and 0.314 (inactive) in test [20].
`[N-]=[N+]=Nc1ccccc1[C@@H]1OC(c2ccc(OCCCO)cc2)=N[C@]1(Cc1ccccc1)C(=O)NCC(O)CO` (stereo not given in full): the composite z-score in [1] worked out at 0.937; in test [3] it was 0.453; in test [4], 0.178; in [5], 0.765; in test [6] it was 3.2; in test [7] it was 1.14. The composite z-score in test [8] was 0.897; in test [9], -0.638; in test [10] it was 0.468; in test [11] it was 2.23; in [12] it was 0.95; in test [13], 0.587. Moreover, the composite z-score was 0.966 in test [14]; 1.4 in test [15]; 1.06 in [16]; -0.823 in [18]; 1.2 in test [19]. In addition, the composite Z-score in [2] was 0.66 (inactive). Besides, the figures for the z-score in test [17] and in [20] were 1.63 and -4.93 (inactive), respectively.
For `CC(c1ccccc1)C(O)C1C=CC2C(=O)N(c3ccccc3)C(=O)C2N1Nc1ccc([N+](=O)[O-])cc1` (stereo not given), the composite z-score in test [1] was 0.903; in test [3], 0.158; in test [4] it was -0.0211; in [5] it was 0.526; in test [6], 2.95; in test [7], 0.0001. For the same molecule, the composite z-score in test [8] is 1.05; in test [9], -0.661; in [10] it was 1.12; in test [11], 1.75; in test [12], 1.25; in test [13], 0.605. In addition, the composite z-score in test [14] was 1.03; in [15] it was 1.03; in [16] it was 0.328; in test [18], 0.44; in test [19] it was 0.783. The composite Z-score in test [2] is -0.122 (inactive). Also, the z-score is -0.915 in [17] and 1.58 (inactive) in [20].
For the molecule `COC(=O)[C@@]1(Cc2ccccc2)[C@@H]2C(=CC(=O)[C@H]2CC(=O)C(=O)N(C)C)CN1C(=O)c1ccccc1`, the composite z-score in [1] is 0.93; in test [3], 0.462; in [4], 0.23; in test [5], 0.808; in [6], 2.61; in test [7], 0.931. Further, the composite z-score in test [8] was 1.2; in [9] it was -0.202; in test [10] it was 1.08; in [11], 2.15; in [12], 1.25; in test [13], 0.745. Further, the composite z-score is 0.0523 in test [14]; 0.324 in test [15]; -0.147 in test [16]; -0.271 in test [18]; 0.407 in test [19]. In addition, the composite Z-score in [2] was -0.0478 (inactive). In addition, the z-score is -0.312 in [17] and -21 (active) in [20].
